Screening results: PubChem, National Center for Advancing Translational Sciences (NCATS)
GLP1R inv ag – GLP-1 receptor (human) inverse agonism; 410,000 tested, 1.6% active; Potency, µM (series often up to 38.3 µM), without a hit: at the top dose activity change, negative = inhibition, hits mostly inhibitors; AID 624417; HEK293 GLP-1R CRE-luciferase, luminescence, 24 h; GLP-1R form is constitutively active; P43220; note: % is set by controls: 0 for no effect and ±100 for the full control effect; nearly all actives have a fitted effect of over 55% in size
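Using stably transfected HEK293 (constitutively active GLP-1R, cAMP-luciferase reporter), compounds were incubated 24 hr and luciferase measured by luminescence.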
RGS4 inhibitor – human RGS4 inhibition; Transcreener GDP fluorescence polarization, RGS4-accelerated GTP hydrolysis; 390,000 tested, 0.039% active; AID 504845; P49798; Potency, µM (top dose mostly 114 µM), for inactives: at the highest dose activity change, negative = inhibition, hits mostly inhibitors; note: % is set by controls: 0 for no effect and ±100 for the full control effect; nearly all actives have a fitted effect of over 75% in size
Target sequence (P49798 whole entry, looked up): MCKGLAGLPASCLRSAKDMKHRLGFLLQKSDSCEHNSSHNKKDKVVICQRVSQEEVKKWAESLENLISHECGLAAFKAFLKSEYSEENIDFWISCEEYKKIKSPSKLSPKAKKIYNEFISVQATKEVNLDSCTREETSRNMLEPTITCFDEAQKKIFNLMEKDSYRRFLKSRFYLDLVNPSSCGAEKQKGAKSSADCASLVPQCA
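MLSMR compounds (23 nl, pin-transferred) preincubated 10 min at room temperature with a 500nM (2x) first reagent, then RGS4 at 900nM (2x) plus Transcreener GDP mix added; fluorescence polarization (620/688 nm) read before and after 90 min at 30 °C.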
PTHR1 agonist – activates the human parathyroid hormone receptor PTHR1; Q03431; Potency, µM (titrated, usually from 115 µM), inactives show at the top dose activation, usual class: activators; HEK293 GP2 PTHR1 cells, GloSensor cAMP luminescence, 1 h; 410,000 tested, 0.075% active; note: nearly all actives have a fitted effect of over 55% in size
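HEK-293-derived GP2 cells expressing PTHR1 and a GloSensor cAMP reporter, 3,000/well, plated overnight, given luciferin plus IBMX (each 0.5 mM as added) for 1 h at 37 °C, then compound for 1 h at 37 °C. Luminescence was read after 15 min at room temperature.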
GLP1R cytotox – cytotoxic in the GLP-1 receptor inverse agonist counter-screen; AID 624418; Potency, µM (series often up to 38.3 µM), for the others: at the top dose activity change, negative = inhibition, usual class: inhibitors; 410,000 tested, 0.13% active; HEK293 cAMP-luciferase reporter cells, luminescence, 24 h;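 note: loss of luciferase light is scored as toxicity; % is set by controls: 0 for no effect and ±100 for the full control effect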
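Step one: seed cells (200 cells/uL, DMEM with 10% Nu serum, 1% pen-strep). Step two: 12-hour incubation at 37 deg C. Step three: pin 23 nL compound, incubate 24 hr. Step four: add luciferase reagent, read luminescence 12 min later.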
GLP-1R agonist – activates the human GLP-1 receptor | 380,000 tested, 0.007% active | HEK293 GLP-1R CRE-luciferase, luminescence, 4-6 h; cells express a hypersensitive GLP-1R form | P43220 | Potency, µM (titrated, usually from 45.6 µM), for the others: at the top dose activation, hits mostly activators; note: % of control where 0% means no effect
The depositor's hits bear a star; i = inactive; ? = inconclusive; nt = no result shown; ! = a repeat was not active; [ ] = dose if it differs, or a comment. The list is not random: actives were taken first. Their share in the collection is about 1.7%. Calls come from the whole dose curve; as a rule, active = well fitted curve in the direction sought with a large enough effect; inconclusive = small, poorly fitted or top-dose-only effect, or another doubt; inactive = no such curve, though single readings can be large; an effect the other way counts as inactive or inconclusive. Potency is the fitted concentration of half-maximal effect.

SMILES	GLP1R inv ag	RGS4 inhibitor	PTHR1 agonist	GLP1R cytotox	GLP-1R agonist
CCOC(=O)N1CCN(C(=O)C[C@@H]2C[C@@]3(C(=O)OCC)CCCC=C3N(Cc3ccc(Cl)cc3Cl)C2=O)CC1	?	nt	-20%	1%	0%
N=c1c[n+](N2CCOCC2)[n-]o1	11%	19µM*!	-4%	6%	11%
Cc1cccc(C)c1OCc1cc(C(=O)N(Cc2c(C)nn(C)c2C)C2CC2)no1	7.9µM*	12%[56.9 µM]	-30%	-12%	4%
CCC(=O)OC1CCC2C3CCc4cc(O)ccc4C3CCC12C (stereo not given)	nt	nt	nt	nt	4%
Cc1nc2c(-c3ccccc3)c(C)nn2c(C)c1CCC(=O)NCc1ccco1	7%	-11%	-7%	26%	12%
O=C(NCc1ccccc1)c1ccc2c(c1)N(Cc1ccc(F)cc1)CCS2	5.6µM*	0%	-9%	-1%	nt
Cc1cc2oc(C(=O)N(Cc3ccc(N(C)C)cc3)CC3CCCO3)c(C)c2cc1Cl (stereo not given)	-15%	-28%	-24%	-14%	nt
C/C(=N\NC(=S)NCc1ccccc1)c1ccc2ccccc2c1	?	6%	-31%	2.8µM*	5%
OC[C@@H]1CN(Cc2ccc(-c3ccccc3)cc2)C[C@H](n2cnc3c(Nc4ccccc4)ncnc32)O1	4.5µM*	nt	-51%	-30%	-1%
Cc1[nH]c2ccc(F)cc2c1CCN(Cc1cccnc1)C(=S)Nc1cccc(F)c1	10µM*	-18%	-8%	-11%	13%
CCc1ccc2[nH]c(=O)c(CN(Cc3ccccc3)C(=O)Nc3ccccc3OC)cc2c1	3.5µM*	14%	i	?	11%
CCOc1ccc2nc(N3CCCC(C(=O)NCc4ccccc4OC)C3)sc2c1 (stereo not given)	6%	4%	-77%	-8%	nt
NC(=O)NCCC[C@H](N)C(=O)O	nt	i	nt	nt	nt
Fc1cccc(NC(=S)NCc2ccccc2Cl)c1	10µM*	-11%	-21%	-92%	-1%
Cc1ccc(-n2ncc(C(=O)NCc3ccc4c(c3)OCO4)c2C2CCN(C(=O)OC(C)(C)C)CC2)c(C)c1	?	-7%	i	4%	nt
COc1cc2c3c(cccc3c1)C(=O)N(CCN1CCCC1)C2=O	4.5µM*	nt	i	-8%	-8%
OC[C@@H]1CN(Cc2ccc(F)cc2)C[C@H](n2cnc3c(N4CCN(c5ccccc5)CC4)ncnc32)O1	?	nt	-61%	-23%	-3%
CCOc1ccc(-c2[nH]ncc2Oc2ccccc2OCC)c(O)c1	?	3%	-38%[57.5 µM]	?	0%
COC(=O)c1cn(NC(=O)c2cc([N+](=O)[O-])ccc2F)c(=O)c2ccccc12	1.6µM*	-7%	-11%	-6%	1%
Cc1ccc(NCc2ccccc2OCc2ccccc2F)cc1	?	-12%	-13%	22%	-3%
Cc1cc(C(=O)CSc2nc3ccccc3[nH]2)c(C)n1CC1CCCO1 (stereo not given)	4µM*	23%	-37%	-31%	-4%
O=[N+]([O-])c1cc(S(=O)(=O)N2CCCCCC2)ccc1Cl	?	-39%	-45%	11µM*	-6%
COc1cccc(CNC(=O)CN(c2ccc(C(C)C)cc2)S(=O)(=O)c2c(C)n[nH]c2C)c1	-29%	-22%	-14%	-10%	0%
COC(=O)c1sc(S(=O)(=O)N2CCN(c3ccc(OC)cc3)CC2)c(C(=O)OC)c1C	16%	-12%	i	-1%	6%
Cn1c(SCC(=O)N2CCN(c3ccccc3)CC2)nnc1-c1c[nH]c2ccccc12	?	-5%	-2%	-11%	-1%
O=C1c2ccccc2C2(c3cc(C(F)(F)F)cc(C(F)(F)F)c3)NCCN12 (stereo not given)	10µM*	-20%	i	-15%	20%
